Measured values as given in PubChem BioAssay (EPA / NIEHS).
Results filed as inconclusive are left out. Activity calls are given as the source filed them. The calls were made as follows, unless noted: active = hit-call score of the fitted dose curve at least 0.9, where 1 is the maximum; inconclusive = response in the unintended direction; inactive = score below 0.9.

Legend:
[1] = biological target: Estrogen receptor (Homo sapiens) (UniProt P03372); experiment: OT_ERa_GFPERaERE_0480: Odyssey Thera (OT) 8-hour HeLa Transcription Induction Assay for Estrogen Receptor (AID 2283381; active = hit-call score of the fitted dose curve at least 0.9, where 1 is the maximum; inactive = score below 0.9)
In short: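 Fluorescence microscopy with high-content image analysis measures ERE-driven GFP induction in HeLa cells at 8 h post-dose. Increases fitted against DMSO baseline.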

[2] = biological target: Estrogen receptor (Homo sapiens) (UniProt P03372); experiment: OT_ERa_GFPERaERE_0120: Odyssey Thera (OT) 2-hour HeLa Transcription Induction Assay for Estrogen Receptor (AID 2283382)
In short: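 Fluorescence-microscopy images of the GFP-ERα/ERE reporter, scored by high-content image algorithms, give the readout. HeLa exposure lasted 2 h, and only signal increase over DMSO was fitted.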

[3] = biological target: Retinoic acid receptor RXR-alpha (Homo sapiens) (UniProt P19793); experiment: OT_NURR1_NURR1RXRa_1440: Odyssey Thera (OT) 24-hour HEK293T Protein Complementation Assay for Nurr1/retinoid X receptor (RXR) (AID 2283386)
In short: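 Gain in fluorescence, fitted relative to DMSO, reflects Nurr1–RXRα association in HEK293T cells after 24 h dosing. Bait and prey are each linked to a reporter-protein fragment that reassembles on interaction.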

[4] = biological target: Peroxisome proliferator-activated receptor gamma (Homo sapiens) (UniProt P37231); experiment: OT_PPARg_PPARgSRC1_0480: Odyssey Thera (OT) 8-hour Protein-Complementation Assay for Peroxisome Proliferator-activated Receptor Gamma / SRC-1 Co-activator (AID 2283387)
In short: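 Split-YFP (IFP1/IFP2) PPARg/SRC-1 reporter, HEK293T, 37 °C, 5% CO2; 8 h compound; formaldehyde fix + Draq5; high-content imaging, N/C ratio, ≥350 cells/image, positive direction vs DMSO.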

[5] = biological target: Peroxisome proliferator-activated receptor gamma (Homo sapiens) (UniProt P37231); experiment: OT_PPARg_PPARgSRC1_1440: Odyssey Thera (OT) 24-hour Protein-Complementation Assay for Peroxisome Proliferator-activated Receptor Gamma/ SRC-1 Co-activator (AID 2283388)
In short: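 HEK293T transiently transfected with PPARg/SRC-1 split-Venus YFP fusions 48 h before dosing, then treated 24 h at 37C. Fixed cells imaged; nuclear/cytoplasmic 488 nm fluorescence ratio, gain of signal versus DMSO.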

[6] = biological target: Bile acid receptor (Homo sapiens) (UniProt Q96RI1); experiment: OT_FXR_FXRSRC1_0480: Odyssey Thera (OT) 8-hour HEK293T Protein-Complementation Assay for Farnesoid X receptor/SRC-1 Co-activator (AID 2283383)
In short: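 Binding of FXR to coactivator SRC-1 was read as fluorescence from a reconstituted split reporter in HEK293T cells, 8 h after chemical addition. Only increases in signal versus DMSO were fit.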

[7] = biological target: Bile acid receptor (Homo sapiens) (UniProt Q96RI1); experiment: OT_FXR_FXRSRC1_1440: Odyssey Thera (OT) 24-hour HEK293T Protein-Complementation Assay for Farnesoid X receptor/SRC-1 Co-activator (AID 2283384)
In short: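 Protein-fragment complementation: FXR and SRC-1 fused to reporter fragments that reassemble on interaction, read by fluorescence intensity. Human HEK293T cells measured 24 h post-dose; positive-direction fit versus DMSO.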

[8] = biological target: Retinoic acid receptor RXR-alpha (Homo sapiens) (UniProt P19793); experiment: OT_NURR1_NURR1RXRa_0480: Odyssey Thera (OT) 8-hour HEK293T Protein Complementation Assay for Nurr1/retinoid X receptor (RXR) (AID 2283385)
In short: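 Interaction of Nurr1 with RXRα read as reconstituted reporter fluorescence in a HEK293T fragment-complementation system, 8 h post-treatment; increase over DMSO baseline analysed.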

[9] = biological target: Estrogen receptor beta (Homo sapiens) (UniProt Q92731); experiment: OT_ER_ERbERb_1440: Odyssey Thera (OT) 24-hour HEK293T Protein-Complementation Assay for Estrogen Receptor-beta/-beta Homodimer (AID 2283380);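 also: scored as signal increase over DMSO baseline for both agonists and antagonists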
In short: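 HEK293T cells stably expressing ER beta LBD (aa 310-547) homodimer fragment-complementation reporter, dosed 24 h. Cells formaldehyde-fixed, Draq5-stained; gain in nuclear (agonist) or nuclear plus cytoplasmic (antagonist) fluorescence versus DMSO read by laser scanning cytometry.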

[10] = CEETOX_H295R_OHPREG: CeeTox H295R High-throughput Steroidogenesis Assay for OH-Pregnenolone (OHPREG) (AID 2283434; active = hit-call score of the fitted dose curve at least 0.9, where 1 is the maximum; inactive = score below 0.9); details: actives raise or lower the signal
In short: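 H295R, 10 uM forskolin pre-stim 48 h; test chemical 48 h, 0.1% DMSO final. MTBE extraction, reverse-phase C18 HPLC-ESI+ MS/MS of medium. Gain/loss vs DMSO; viability by MTT in same wells.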

[11] = CEETOX_H295R_OHPROG: CeeTox H295R High-throughput Steroidogenesis Assay for OH-Progesterone (OHPROG) (AID 2283435; active = hit-call score of the fitted dose curve at least 0.9, where 1 is the maximum; inactive = score below 0.9;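 as to AC50: 17alpha-hydroxyprogesterone secreted into medium measured by HPLC-MS/MS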); details: actives raise or lower the signal
In short: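 Medium steroid levels read by LC-MS/MS after 48 h chemical treatment (0.1% DMSO) of human adrenal H295R cells that had been forskolin-primed (10 uM, 48 h). Gain or loss fitted against DMSO; MTT cytotoxicity checked per well.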

[12] = CEETOX_H295R_11DCORT: CeeTox H295R High-throughput Steroidogenesis Assay for 11-Deoxycortisol (11DCORT) (AID 2283432; active = hit-call score of the fitted dose curve at least 0.9, where 1 is the maximum; inactive = score below 0.9); details: actives raise or lower the signal
In short: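 Steroidogenesis in human H295R cells: 48 h chemical exposure after forskolin priming, 11-deoxycortisol measured by LC-MS/MS.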

[13] = CEETOX_H295R_ANDR: CeeTox H295R High-throughput Steroidogenesis Assay for Androstenedione (ANDR) (AID 2283436; active = hit-call score of the fitted dose curve at least 0.9, where 1 is the maximum; inactive = score below 0.9;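 also: human H295R adrenal cells exposed for 48 h with androstenedione measured in medium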); details: actives raise or lower the signal
In short: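 48 h chemical exposure, H295R cells, DMEM/F12 + ITS+ and Nu-Serum. Medium androstenedione: MTBE extraction, C18 reverse-phase HPLC, ESI+ MS/MS. Fit bidirectional vs DMSO; MTT viability in same wells.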

[14] = CEETOX_H295R_CORTIC: CeeTox H295R High-throughput Steroidogenesis Assay for Corticosterone (CORTIC) (AID 2283437; active = hit-call score of the fitted dose curve at least 0.9, where 1 is the maximum; inactive = score below 0.9;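 also: corticosterone secreted into medium quantified by mass spectrometry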;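 as to AC50: human H295R adrenal cells prestimulated with forskolin before chemical exposure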); details: actives raise or lower the signal
In short: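 48 h forskolin (10 uM) prestim, then 48 h chemical exposure, final DMSO 0.1%. Readout: corticosterone in medium by LC-MS/MS after MTBE extraction. Gain/loss fit vs DMSO; MTT viability in same wells.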

[15] = CEETOX_H295R_CORTISOL: CeeTox H295R High-throughput Steroidogenesis Assay for Cortisol (AID 2283438; active = hit-call score of the fitted dose curve at least 0.9, where 1 is the maximum; inactive = score below 0.9;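 also: cortisol secreted into medium quantified by LC-MS/MS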); details: actives raise or lower the signal
In short: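 Cortisol measured by HPLC-MS/MS after MTBE extraction of medium from H295R cells exposed 48 h to chemical (0.1% DMSO), following 48 h prestimulation with 10 uM forskolin. Viability assessed by MTT in the same wells.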

Chain of Bile acid receptor (Homo sapiens) (Q96RI1 whole entry, looked up, the tested form may be a part): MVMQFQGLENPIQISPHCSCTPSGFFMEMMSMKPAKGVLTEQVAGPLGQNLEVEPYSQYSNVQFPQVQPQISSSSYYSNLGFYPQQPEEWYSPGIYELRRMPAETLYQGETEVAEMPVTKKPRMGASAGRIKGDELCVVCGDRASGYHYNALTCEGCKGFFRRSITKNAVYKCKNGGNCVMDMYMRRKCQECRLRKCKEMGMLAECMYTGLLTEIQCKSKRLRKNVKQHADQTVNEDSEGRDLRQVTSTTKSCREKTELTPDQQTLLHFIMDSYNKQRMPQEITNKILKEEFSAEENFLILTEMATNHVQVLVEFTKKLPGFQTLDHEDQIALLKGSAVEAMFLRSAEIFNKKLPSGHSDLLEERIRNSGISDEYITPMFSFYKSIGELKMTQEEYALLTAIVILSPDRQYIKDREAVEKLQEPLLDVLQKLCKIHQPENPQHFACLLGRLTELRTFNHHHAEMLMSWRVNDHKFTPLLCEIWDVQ
Chain of Retinoic acid receptor RXR-alpha (Homo sapiens) (P19793 whole entry, looked up, the tested form may be a part): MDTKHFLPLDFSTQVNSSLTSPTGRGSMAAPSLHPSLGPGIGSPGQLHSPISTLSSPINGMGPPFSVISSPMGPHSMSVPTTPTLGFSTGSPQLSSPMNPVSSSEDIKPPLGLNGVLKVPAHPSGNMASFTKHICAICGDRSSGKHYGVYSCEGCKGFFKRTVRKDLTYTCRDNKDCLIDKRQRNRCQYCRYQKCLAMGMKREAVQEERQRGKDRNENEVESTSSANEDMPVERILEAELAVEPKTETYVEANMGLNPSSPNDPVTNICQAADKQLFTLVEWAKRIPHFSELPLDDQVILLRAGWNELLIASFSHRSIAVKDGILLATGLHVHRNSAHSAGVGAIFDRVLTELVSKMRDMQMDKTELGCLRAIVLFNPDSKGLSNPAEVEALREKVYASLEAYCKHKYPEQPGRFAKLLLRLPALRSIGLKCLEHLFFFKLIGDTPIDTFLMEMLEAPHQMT
Chain of Peroxisome proliferator-activated receptor gamma (Homo sapiens) (P37231 whole entry, looked up, the tested form may be a part): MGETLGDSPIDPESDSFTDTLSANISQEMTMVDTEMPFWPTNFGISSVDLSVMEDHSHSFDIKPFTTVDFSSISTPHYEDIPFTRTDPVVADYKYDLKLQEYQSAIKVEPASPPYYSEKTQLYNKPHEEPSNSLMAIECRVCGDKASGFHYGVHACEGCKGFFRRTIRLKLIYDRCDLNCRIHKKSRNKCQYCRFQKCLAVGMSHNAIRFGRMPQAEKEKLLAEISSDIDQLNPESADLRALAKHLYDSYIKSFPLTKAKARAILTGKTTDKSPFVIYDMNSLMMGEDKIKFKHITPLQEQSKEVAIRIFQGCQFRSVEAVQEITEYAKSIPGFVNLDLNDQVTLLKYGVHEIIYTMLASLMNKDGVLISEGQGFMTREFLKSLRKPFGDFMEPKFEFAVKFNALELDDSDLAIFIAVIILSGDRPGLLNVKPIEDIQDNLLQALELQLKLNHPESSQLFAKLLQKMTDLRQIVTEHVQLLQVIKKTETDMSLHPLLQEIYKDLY
Chain of Estrogen receptor beta (Homo sapiens) (Q92731 whole entry, looked up, the tested form may be a part): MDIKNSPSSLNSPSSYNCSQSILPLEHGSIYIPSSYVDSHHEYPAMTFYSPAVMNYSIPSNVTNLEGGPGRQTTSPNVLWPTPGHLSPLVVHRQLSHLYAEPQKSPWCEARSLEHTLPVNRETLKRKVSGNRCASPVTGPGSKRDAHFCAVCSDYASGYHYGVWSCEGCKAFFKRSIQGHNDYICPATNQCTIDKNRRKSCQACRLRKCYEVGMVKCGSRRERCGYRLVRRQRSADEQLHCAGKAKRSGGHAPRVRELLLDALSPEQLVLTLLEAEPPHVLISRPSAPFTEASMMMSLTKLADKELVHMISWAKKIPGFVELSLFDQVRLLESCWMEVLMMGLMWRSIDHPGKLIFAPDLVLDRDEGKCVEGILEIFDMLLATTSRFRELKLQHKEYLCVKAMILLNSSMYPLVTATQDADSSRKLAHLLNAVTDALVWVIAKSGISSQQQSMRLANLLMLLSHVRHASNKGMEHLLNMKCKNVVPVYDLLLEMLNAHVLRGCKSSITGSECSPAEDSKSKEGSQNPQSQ
Chain of Estrogen receptor (Homo sapiens) (P03372 whole entry, looked up): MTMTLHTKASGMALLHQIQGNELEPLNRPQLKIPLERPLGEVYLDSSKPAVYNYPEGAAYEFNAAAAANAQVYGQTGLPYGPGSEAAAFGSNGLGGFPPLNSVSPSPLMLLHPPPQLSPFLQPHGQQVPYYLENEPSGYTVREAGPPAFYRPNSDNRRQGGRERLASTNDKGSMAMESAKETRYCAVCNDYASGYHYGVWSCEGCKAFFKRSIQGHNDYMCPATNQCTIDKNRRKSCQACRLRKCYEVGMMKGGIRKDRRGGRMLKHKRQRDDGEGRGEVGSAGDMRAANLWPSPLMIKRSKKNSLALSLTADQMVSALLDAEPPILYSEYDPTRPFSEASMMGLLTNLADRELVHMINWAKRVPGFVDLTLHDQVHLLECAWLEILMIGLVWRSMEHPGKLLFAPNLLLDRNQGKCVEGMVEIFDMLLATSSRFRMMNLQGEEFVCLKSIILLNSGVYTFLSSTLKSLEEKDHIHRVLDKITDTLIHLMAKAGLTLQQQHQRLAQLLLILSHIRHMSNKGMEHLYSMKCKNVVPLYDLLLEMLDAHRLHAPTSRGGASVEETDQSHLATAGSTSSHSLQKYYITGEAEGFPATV

CC(=O)C=C(C)C
AC50 [1]: 7.47 µM (active)
AC50 [2]: 22.9 µM (active)
outcome [3]: inactive
outcome [4]: inactive
outcome [5]: inactive

O=C(OC1CCCCC1)c1ccccc1C(=O)OC1CCCCC1
outcome [1]: inactive
outcome [2]: inactive
AC50 [6]: 40.1 µM (active)
AC50 [7]: 61.8 µM (active)
AC50 [8]: 44.6 µM (active)
outcome [4]: inactive
outcome [5]: inactive

ClC1(Cl)C2(Cl)C3(Cl)C4(Cl)C(Cl)(Cl)C5(Cl)C3(Cl)C1(Cl)C5(Cl)C24Cl (configuration not stated)
outcome [1]: inactive
outcome [2]: inactive
outcome [6]: inactive
outcome [7]: inactive
outcome [8]: inactive
outcome [3]: inactive
outcome [4]: inactive
outcome [5]: inactive

Oc1cccc2cccnc12
outcome [9]: inactive
outcome [6]: inactive
outcome [4]: inactive
outcome [5]: inactive

Cc1ccccc1N
outcome [8]: inactive
outcome [3]: inactive

O=c1[nH]c(=O)[nH]c(=O)[nH]1
outcome [9]: inactive
outcome [3]: inactive
outcome [4]: inactive
outcome [5]: inactive

Clc1nc(Cl)nc(Cl)n1
outcome [1]: inactive
outcome [2]: inactive
outcome [8]: inactive
outcome [3]: inactive
outcome [5]: inactive

C[C@@H]1C[C@@H]([C@H](O)CC2CC(=O)NC(=O)C2)C(=O)[C@@H](C)C1
outcome [9]: inactive
outcome [4]: inactive
outcome [5]: inactive
outcome [10]: inactive
outcome [11]: inactive

CCC(C)(C)c1ccc(O)c(C(C)(C)CC)c1
outcome [9]: inactive
outcome [1]: inactive
outcome [2]: inactive
outcome [4]: inactive
outcome [5]: inactive

CN(CCCC(=O)c1cccnc1)N=O
outcome [12]: inactive
outcome [10]: inactive
outcome [11]: inactive
outcome [13]: inactive
outcome [14]: inactive
outcome [15]: inactive

O=C(NCO)NCO
outcome [1]: inactive
outcome [2]: inactive
outcome [3]: inactive
outcome [4]: inactive
outcome [5]: inactive

CN(C)N=O
outcome [9]: inactive
outcome [7]: inactive
outcome [8]: inactive
outcome [3]: inactive
outcome [4]: inactive
outcome [5]: inactive

C=CCc1ccc(OC)cc1
outcome [9]: inactive
outcome [8]: inactive
outcome [3]: inactive
outcome [4]: inactive
outcome [5]: inactive

O=C(Cc1ccccc1)c1ccccc1
outcome [1]: inactive
outcome [2]: inactive
outcome [6]: inactive
outcome [7]: inactive
outcome [8]: inactive
outcome [3]: inactive
outcome [12]: inactive
outcome [10]: inactive
AC50 [11]: 43.6 µM (active)
outcome [14]: inactive
outcome [15]: inactive

CC12CC1(C)C(=O)N(c1cc(Cl)cc(Cl)c1)C2=O (configuration not stated)
outcome [9]: inactive
outcome [8]: inactive
outcome [3]: inactive
outcome [4]: inactive
outcome [5]: inactive
outcome [12]: inactive
outcome [10]: inactive
AC50 [11]: 20.9 µM (active)
AC50 [13]: 30.9 µM (active)
AC50 [14]: 14.1 µM (active)
outcome [15]: inactive

COP(=O)(OC)OC
outcome [1]: inactive
outcome [2]: inactive
outcome [6]: inactive
outcome [7]: inactive
outcome [8]: inactive
outcome [3]: inactive
outcome [4]: inactive
outcome [5]: inactive

O=C/C=C/c1ccccc1
outcome [1]: inactive
outcome [2]: inactive
outcome [8]: inactive
outcome [3]: inactive
outcome [4]: inactive
outcome [5]: inactive

OCC(O)CCl (configuration not stated)
outcome [1]: inactive
outcome [2]: inactive
outcome [8]: inactive
outcome [3]: inactive
outcome [4]: inactive
outcome [5]: inactive

CNC
outcome [1]: inactive
outcome [2]: inactive
outcome [3]: inactive
outcome [4]: inactive
outcome [5]: inactive

COc1ccc(C=O)cc1
outcome [1]: inactive
outcome [2]: inactive
outcome [8]: inactive
outcome [4]: inactive
outcome [5]: inactive

O=C(O)C(F)(F)C(F)(F)C(F)(F)C(F)(F)C(F)(F)C(F)(F)F
outcome [9]: inactive
outcome [6]: inactive
outcome [7]: inactive
outcome [8]: inactive
outcome [3]: inactive
outcome [4]: inactive
outcome [5]: inactive

C1CCC(NC2CCCCC2)CC1
outcome [1]: inactive
outcome [2]: inactive
outcome [4]: inactive
outcome [5]: inactive
outcome [12]: inactive
outcome [10]: inactive
outcome [11]: inactive
outcome [14]: inactive
outcome [15]: inactive

CCCCOCCOC(C)=O
outcome [1]: inactive
outcome [2]: inactive
outcome [6]: inactive
outcome [7]: inactive
outcome [4]: inactive
outcome [5]: inactive

ClC(Cl)=C(Cl)C(Cl)=C(Cl)Cl
outcome [1]: inactive
outcome [2]: inactive
outcome [8]: inactive
outcome [3]: inactive
outcome [4]: inactive
outcome [5]: inactive

CCC1(c2ccc(N)cc2)CCC(=O)NC1=O (configuration not stated)
outcome [1]: inactive
outcome [2]: inactive
outcome [7]: inactive
outcome [3]: inactive
outcome [4]: inactive
outcome [5]: inactive

NC(=O)O
outcome [1]: inactive
outcome [2]: inactive
outcome [8]: inactive

CCCCCCCCSC(=O)Oc1cc(Cl)nnc1-c1ccccc1
outcome [1]: inactive
outcome [2]: inactive
outcome [8]: inactive
outcome [4]: inactive
outcome [5]: inactive

CC(=O)c1cc(C(C)(C)C)cc2c1CCC2(C)C
outcome [1]: inactive
outcome [2]: inactive
AC50 [8]: 74.2 µM (active)
AC50 [3]: 86.9 µM (active)
outcome [4]: inactive
outcome [5]: inactive
